# Experimental data published in PubChem BioAssay (Tox21).
# Where “and” joins values, the source holds several entries; their conditions need not be identical. Equal values may be shown once. Results filed as inconclusive are left out. Entries that show only a call come without a potency. The source holds several records for some structures; these can differ, active in one and inactive in another. Calls of active or inactive are those of the source. The call rests on the fitted dose curve; in most records, active means well fitted curve in the direction sought with a large enough effect in the repeat runs; inconclusive means weak or mixed curves; inactive means no such curve, though single readings can be large; an effect the other way counts as inactive or inconclusive.
# Assay: Human pregnane X receptor (PXR) small molecule agonists, qHTS cell viability counter screen (AID 1346977); further: nearly all actives have a fitted effect of over 50% in size; further: potency means the concentration at half of the fitted maximal effect
# Settings: PXR-Luc HepG2 viability, CellTiter-Fluor, 24 h; series mostly up to 92.4 µM
# Method in brief: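 In each well, the PXR reporter HepG2 line was checked for viability: CellTiter-Fluor reagent added 23hr post-dosing, fluorescence read after 1hr incubation at 37C.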
SMILES,Potency,"activity change, negative = cytotoxicity"
COC(=O)/C=C/c1ccccc1,inactive,–
CC(C)(O)CCC(C)(C)O,inactive,–
COC(=O)c1cccc(C(=O)OC)c1,inactive,–
CCCCN(CCO)CCCC,inactive,–
O=C1NCC2(CCN(CCc3ccccc3)CC2)O1,inactive,–
CC(=O)Nc1ccc(C(=O)CCl)cc1,inactive and 61.1 µM (active),–
O=C(O)CCc1ccccc1,inactive,–
CC(C)(C)c1cc(C(C)(C)C)c(O)c(C(C)(C)C)c1,inactive,–
C1COC(NC(C2CC2)C2CC2)=N1,inactive,–
Cc1ccnc2c1NC(=O)c1cccnc1N2C1CC1,inactive,–
Nc1ccc(O)cc1,56.6 µM (active) and inactive,–
C=CC(=O)OCCCCCCOC(=O)C=C,inactive,–
COc1nc(C)nc(Cl)c1NC1=NCCN1,inactive,–
CC(C)(C)c1ccccc1,inactive,–
CCCCOCCOC(=O)c1ccccc1C(=O)OCCOCCCC,inactive,–
Cc1cc(C(C)(C)C)c(O)c(C(C)(C)C)c1,inactive,–
CCCCC/C=C/CC1CC(=O)OC1=O (stereo not drawn),inactive,–
NC(Cc1ccc(Cl)cc1)C(=O)O (stereo not drawn),–,6.84% [at 0.349 µM] (inactive)
CCC(CO)(CO)COCC(CC)(CO)CO,inactive,–
Cc1cccc2n[nH]nc12,inactive,–
CCCC(=O)c1ccccc1,inactive,–
CC[C@@H](N)CO,inactive,–
c1ccc2c(c1)CCCC2C1=NCCN1 (stereo not drawn),inactive,–
CC(=O)OCC1=C(C(=O)O)N2C(=O)[C@@H](NC(=O)Cc3cccs3)[C@H]2SC1,inactive,–
NC(N)=NC(=O)Cc1c(Cl)cccc1Cl,inactive,–
Cc1occc(=O)c1OC(=O)C(C)C,inactive,–
CCN1CCCC1CNC(=O)c1cc(S(=O)(=O)CC)c(N)cc1OC (stereo not drawn),inactive,–
Clc1ccc2c(c1)C(N1CCNCC1)=Nc1ccccc1O2,29.8 µM (active),–

# Assay: Caspase-3/7 induction in HepG2 cells by small molecules, qHTS assay (AID 1346978); further: nearly all actives have a fitted effect of over 15% in size
# Settings: HepG2 caspase-3/7 activation, Caspase-Glo luminescence, 17 h; series mostly up to 92.4 µM
# Method in brief: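 Wild-type HepG2 cells, 2,000/well, settled 5 hr at 37 C and 5% CO2, then compound-treated for 17 hr; caspase-3/7 activity read by luminescent Caspase-Glo 3/7 after 30 min at room temperature.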
SMILES,Potency,caspase activation
CC(=O)C1=C(C)[C@@H]2C[C@@]3(C1)[C@H](C)CC[C@H]3C2(C)C,inactive,–
COC(=O)/C=C/c1ccccc1,inactive,–
COC(=O)c1cccc(C(=O)OC)c1,inactive,–
O=C(O)CCc1ccccc1,inactive,–
CC(C)(C)c1cc(C(C)(C)C)c(O)c(C(C)(C)C)c1,inactive,–
C1COC(NC(C2CC2)C2CC2)=N1,inactive,–
Cc1ccnc2c1NC(=O)c1cccnc1N2C1CC1,inactive,–
Cc1scc2c1N(C(=O)CN1CCN(C)CC1)c1ccccc1NC2=O,inactive,–
NNCCc1ccccc1,inactive,–
Nc1ccc(O)cc1,inactive,–
C=CC(=O)OCCCCCCOC(=O)C=C,inactive,–
COc1nc(C)nc(Cl)c1NC1=NCCN1,inactive,–
CC(C)(C)c1ccccc1,inactive,–
CCCCOCCOC(=O)c1ccccc1C(=O)OCCOCCCC,inactive,–
Cc1cc(C(C)(C)C)c(O)c(C(C)(C)C)c1,inactive,–
NC(Cc1ccc(Cl)cc1)C(=O)O (stereo not drawn),–,-0.871% [at 0.349 µM] (inactive)
Nc1nc2ccccc2[nH]1,inactive,–
CCC(CO)(CO)COCC(CC)(CO)CO,inactive,–
CCOc1ccccc1C(N)=O,inactive,–
CCCC(=O)c1ccccc1,inactive,–
CC(=O)OCC1=C(C(=O)O)N2C(=O)[C@@H](NC(=O)Cc3cccs3)[C@H]2SC1,inactive,–
CC1=C(C=O)C(C)(C)CC=C1,inactive,–
Cc1occc(=O)c1OC(=O)C(C)C,inactive,–
CCN1CCCC1CNC(=O)c1cc(S(=O)(=O)CC)c(N)cc1OC (stereo not drawn),inactive,–
Clc1ccc2c(c1)C(N1CCNCC1)=Nc1ccccc1O2,inactive,–
